Seven compounds from PubChem BioAssay (NCI) can be followed below.

The panel holds about 83,000 compounds, 20% with a hit somewhere; the sample as a whole holds those more often.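 Activity criterion: percent growth below 10, measured after cells in 96-well plates were exposed to a single compound concentration for 48 hours.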 Values without a mark were called inactive. The source made the active and inactive calls.

Test systems include NCI-H23 lung; NCI-H226 lung; NCI-H322M lung; HOP-62 NSCLC; NCI-H460 lung; HOP-92 NSCLC; NCI-H522 lung; A549/ATCC NSCLC; 786-0 renal; COLO 205 colon; DU-145 prostate; K-562 leukemia; MALME-3M melanoma; MDA-MB-231 breast; RXF 393 renal; SF-268 CNS; SF-295 CNS; SF-539 CNS; UACC-257 melanoma; M14 melanoma.
Common to all, as to assay: NCI-60 one-dose screen, 48 h (100 = growth as untreated, 0 = no growth, -100 = all killed)
What all share (details): 10 µM unless noted

As to `CCN1C(=O)NC(=O)C(C)(N2C(=O)c3c(F)c(F)c(F)c(F)c3C2=O)C1=O` (configuration not stated), the growth with NCI-H23 lung is 32.3%; in the experiment with NCI-H226 lung it was 105%; with NCI-H322M lung, 96.7%; in the experiment on HOP-62 NSCLC, 101%; in the experiment on NCI-H460 lung, 22.8%; in the experiment on HOP-92 NSCLC it was -42.6% (active). Besides, the growth in the experiment on NCI-H522 lung was -76.6% (active); with A549/ATCC NSCLC, 43.1%; in the experiment on 786-0 renal it was 37.4%; in the experiment with COLO 205 colon it was -51.4% (active); with DU-145 prostate, 31.9%; with K-562 leukemia, -71.2% (active). Also, the growth in the experiment with MALME-3M melanoma is -39.6% (active); in the experiment on MDA-MB-231 breast it was 9.99% (active); in the experiment on RXF 393 renal, -63.8% (active); in the experiment on SF-268 CNS it was 5.09% (active); in the experiment with SF-295 CNS, 84.1%; with SF-539 CNS, 18.6%. Also, the growth with UACC-257 melanoma was 38.5%; in the experiment on M14 melanoma, 24.4%.

Regarding `CNC(=O)O/N=C(\SC)C(=O)N(C)C`, the growth in the experiment on NCI-H23 lung was 93.4%; in the experiment on NCI-H226 lung it was 110%; in the experiment with NCI-H322M lung, 111%; in the experiment on HOP-62 NSCLC, 105%; in the experiment with NCI-H460 lung, 107%; with HOP-92 NSCLC it was 76.8%. In addition, the growth is 77.5% in the experiment with NCI-H522 lung; 109% in the experiment on A549/ATCC NSCLC; 105% with 786-0 renal; 105% with COLO 205 colon; 117% in the experiment with DU-145 prostate; 89.2% in the experiment with K-562 leukemia. The growth is 117% with MALME-3M melanoma; 110% in the experiment on MDA-MB-231 breast; 105% with RXF 393 renal; 105% with SF-268 CNS; 113% with SF-295 CNS; 103% with SF-539 CNS. Further, the results for the growth with UACC-257 melanoma and in the experiment on M14 melanoma were 103% and 102%, respectively.

On to `CC1=C(C)C(=O)O[C@@H]([C@](C)(O)[C@]2(O)CC[C@@]3(O)[C@@H]4C[C@H]5O[C@]56CC=CC(=O)[C@]6(C)[C@H]4CC[C@]23C)C1`, for which the growth in the experiment on NCI-H23 lung is -22% (active); with NCI-H226 lung it was -45.2% (active); in the experiment on NCI-H322M lung, -15.5% (active); in the experiment on HOP-62 NSCLC it was 2.69% (active); in the experiment on NCI-H460 lung, 5.64% (active); with HOP-92 NSCLC it was 15.7%. Besides, the growth with NCI-H522 lung was -59.5% (active); in the experiment on A549/ATCC NSCLC, 7.89% (active); with 786-0 renal it was -30.7% (active); in the experiment on COLO 205 colon, -83.1% (active); in the experiment with DU-145 prostate it was 7.11% (active); with K-562 leukemia, 3.63% (active). Moreover, the growth was -4.58% (active) in the experiment with MALME-3M melanoma; 30.3% in the experiment on MDA-MB-231 breast; -22.6% (active) in the experiment with SF-268 CNS; 4.3% (active) in the experiment on SF-295 CNS; -10.1% (active) in the experiment with SF-539 CNS; 6.11% (active) with UACC-257 melanoma. The growth with M14 melanoma is 11.3%.

Take `COc1ccc2c(c1)C1(C)CCN(C)CC(C1)C2O` (configuration not stated): the growth was 98.1% with NCI-H23 lung; 81.7% in the experiment with NCI-H226 lung; 105% in the experiment on NCI-H322M lung; 100% in the experiment on HOP-62 NSCLC; 105% in the experiment with NCI-H460 lung; 101% with HOP-92 NSCLC. For the same compound, the growth is 95.1% in the experiment on A549/ATCC NSCLC; 94.8% with 786-0 renal; 103% in the experiment on COLO 205 colon; 104% in the experiment with DU-145 prostate; 99.9% with K-562 leukemia; 93.3% in the experiment on MALME-3M melanoma. Besides, the growth in the experiment on MDA-MB-231 breast is 113%; with RXF 393 renal, 97%; in the experiment on SF-268 CNS, 100%; in the experiment on SF-539 CNS, 97.2%; with UACC-257 melanoma it was 97%; with M14 melanoma, 98.1%.

`COc1ccc(N)cc1N`: the growth with NCI-H23 lung is 96.8%; with NCI-H226 lung, 103%; in the experiment with NCI-H322M lung, 96.1%; in the experiment on HOP-62 NSCLC it was 95.5%; with NCI-H460 lung, 107%; in the experiment on HOP-92 NSCLC it was 85.7%. Moreover, the growth is 118% in the experiment with A549/ATCC NSCLC; 102% in the experiment on 786-0 renal; 121% with COLO 205 colon; 120% in the experiment with DU-145 prostate; 115% with K-562 leukemia; 117% in the experiment with MALME-3M melanoma. Further, the growth is 99% in the experiment on MDA-MB-231 breast; 128% in the experiment on SF-268 CNS; 105% with SF-295 CNS; 92.8% in the experiment on SF-539 CNS; 111% in the experiment with M14 melanoma.

Consider `O=C(O)c1cc([N+](=O)[O-])cc([N+](=O)[O-])c1`, for which the growth was 107% in the experiment on NCI-H23 lung; 97% in the experiment on NCI-H226 lung; 105% in the experiment with NCI-H322M lung; 85.6% in the experiment with HOP-62 NSCLC; 106% in the experiment on NCI-H460 lung; 88.2% in the experiment with HOP-92 NSCLC. Also, the growth is 67.9% with NCI-H522 lung; 79.6% in the experiment with A549/ATCC NSCLC; 97.9% in the experiment on 786-0 renal; 118% in the experiment on COLO 205 colon; 109% in the experiment on DU-145 prostate; 116% in the experiment with K-562 leukemia. For the same compound, the growth in the experiment with MALME-3M melanoma is 109%; in the experiment with MDA-MB-231 breast, 120%; with SF-268 CNS it was 97%; in the experiment on SF-295 CNS, 101%; with SF-539 CNS it was 104%; in the experiment on UACC-257 melanoma, 61.8%. For the same compound, in the experiment on M14 melanoma, the growth was 95.9%.

Take `CC[C@H](C)[C@H](NC(=O)C12CC(NC)(C1)C2)C(=O)N(C)[C@H](C[C@@H](OC(C)=O)c1nc(C(=O)N[C@@H](Cc2ccccc2)C[C@H](C)C(=O)OC)cs1)C(C)C`: the growth was 15.2% with NCI-H23 lung; 24.9% in the experiment with NCI-H226 lung; 51.2% in the experiment with NCI-H322M lung; 28.6% with HOP-62 NSCLC; 15% in the experiment on NCI-H460 lung; 17.5% with HOP-92 NSCLC. In addition, the growth in the experiment with A549/ATCC NSCLC is 20%; in the experiment with 786-0 renal, 24.7%; in the experiment with COLO 205 colon, -19.6% (active); in the experiment with DU-145 prostate it was -8.21% (active); in the experiment on K-562 leukemia, 6.14% (active); in the experiment on MALME-3M melanoma it was 69%. Moreover, the growth with MDA-MB-231 breast is 13.8%; in the experiment on RXF 393 renal, 13.4%; in the experiment on SF-268 CNS, 30.4%; in the experiment with SF-295 CNS, 4.61% (active); in the experiment on SF-539 CNS, -7.76% (active); in the experiment with UACC-257 melanoma it was 56.6%. The growth in the experiment on M14 melanoma is 6.71% (active).
